Data from PubChem BioAssay (NCI).
The panel holds about 83,000 compounds, 20% with a hit somewhere; the sample as a whole holds those more often.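 Plates (96-well) were seeded with cells, treated with compound at one concentration, and incubated for 48 hours before percent growth was determined.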 The source made the active and inactive calls. How the source made its calls: active means growth percent below 10; inactive means the rest.

Test system: UACC-257 melanoma
Experiment: NCI-60 one-dose screen, 48 h (100 = growth as untreated, 0 = no growth, -100 = all killed)
Conditions: 10 µM unless noted

| Structure (SMILES) | growth |
| --- | --- |
| COc1cc(C2CC(C3C(=O)N(C)C(=O)N(C)C3=O)=NN2C=O)cc(OC)c1OC (stereo not given) | 78.3% (inactive) |
| C=C1CCC2C3(C)COC(c4ccccc4)OC3CCC2(C)C1C/C=C1/C(=O)OCC1OC(C)=O (stereo not given) | 91.3% (inactive) |
| Clc1ccc(C2=NN(c3ccc(Cl)cc3)C(c3cccc(Nc4ccnc5cc(Cl)ccc45)c3)C2)cc1 (stereo not given) | 76.8% (inactive) |
| CC(=O)N1N=C(c2ccc(Nc3nc(NCCO)nc(NCCO)n3)cc2)CC1c1ccc(Cl)cc1 (stereo not given) | 91.8% (inactive) |
| O=C(c1ccccc1)c1ccc(Oc2ccc([N+](=O)[O-])cc2[N+](=O)[O-])cc1 | 71% (inactive) |
| O=C(C(=O)N1CCOCC1)c1cn(CCCn2cc(C(=O)C(=O)N3CCOCC3)c3ccccc32)c2ccccc12 | 107% (inactive) |
| CC(C)CC1NC(=O)C(CCCN)NC(=O)C(C(C)C)NC(=O)C2CCCN2C(=O)C(Cc2ccccc2)NC(=O)C(CC(C)C)NC(=O)C(CCCN)NC(=O)C(C(C)C)NC(=O)C2CCCN2C(=O)C(Cc2ccccc2)NC1=O (stereo not given) | -72.9% (active) |
| Cc1csc(C#Cc2cncc(O)c2)n1 | 98.5% (inactive) |
| COc1cc(/C=C/C(=O)C(C(=O)/C=C/c2ccc(OC(=O)CCNC34CC5CC(CC(C5)C3)C4)c(OC)c2)C(=O)CCNC23CC4CC(CC(C4)C2)C3)ccc1OC(=O)CCNC12CC3CC(CC(C3)C1)C2 (stereo not given) | 48.1% (inactive) |
| C/C=C(/C(=C/C)c1ccc(O)cc1)c1ccc(O)cc1 | 53.9% (inactive) |
| COc1cc(/C=C/C(=O)CC(=O)/C=C/c2ccc(OC(=O)CCNC34CC5CC(CC(C5)C3)C4)c(OC)c2)ccc1OC(=O)CCNC12CC3CC(CC(C3)C1)C2 | 73.9% (inactive) |
| Oc1c(Cl)cc(Cl)c(Cl)c1Cc1c(O)c(Cl)cc(Cl)c1Cl | 9.73% (active) |
| COc1cc(C2CC(c3ccc(C)cc3)=NN2C=O)ccc1OCCN(C)C (stereo not given) | 92.9% (inactive) |
| NS(=O)(=O)c1cc(C2(O)NC(=O)c3ccccc32)ccc1Cl (stereo not given) | 112% (inactive) |
| CCn1cnc(C[C@H](NC(=O)[C@H](CCCCNC(=O)Nc2cc(C(F)(F)F)cc(C(F)(F)F)c2)NC(=O)Nc2cc(C(F)(F)F)cc(C(F)(F)F)c2)C(=O)OC)c1 | -59.1% [100 µM] (active) |
| CS(=O)(=O)N1CCN(Cc2cc3nc(-c4cccc5[nH]ncc45)nc(N4CCOCC4)c3s2)CC1 (tested in a mixture with another compound) | 20% (inactive) |
| CN(C)c1ccc(-c2nc3ncc(Br)cc3o2)cc1 | 104% (inactive) |
| COc1ccc(-c2cc(-c3nnc(SCC(=O)Nc4ccc(C(C)=O)cc4)n3-c3ccccc3)c3ccccc3n2)cc1OC | 87.1% (inactive) |
| Nc1nc(NC2CC2)c2ncn(C3C=CC(CO)C3)c2n1 (stereo not given) | 100% (inactive) |
| C[C@]12CCC(=O)C=C1CC[C@H]1[C@@H]3C[C@@H](O)[C@](O)(C(=O)CO)[C@@]3(C)C[C@H](O)[C@@]12F | 82.1% (inactive) |

| Structure (SMILES) | growth |
| --- | --- |
| NS(=O)(=O)c1cc2c(cc1Cl)NC=NS2(=O)=O | 104% (inactive) |
| COc1cnc2c(c1)C(=O)c1c-2n(CCCn2ccnc2)c(=O)c2cc(F)ccc12 | -34.7% (active) |
| NC(=O)c1cc(Br)cc(Br)c1NS(=O)(=O)c1ccccc1 | 131% (inactive) |
| CN(C)c1ccc(-n2nc3ccccc3n2)cc1 | 101% (inactive) |
| CC1CN(C2CCCCC2)C(=O)NC1=O (stereo not given) | 109% (inactive) |
| O=C1C=CC(=O)N1c1ccccc1N1C(=O)C=CC1=O | 115% (inactive) |
| Cc1n(Cc2ccc3ccccc3c2)c2ccccc2[n+]1Cc1ccc2ccccc2c1 | -53.9% (active) |
| C[C@H]1O[C@@H](O[C@H]2[C@@H](O)C[C@H](O[C@H]3[C@@H](O)C[C@H](O[C@H]4CC[C@]5(C)C6C[C@@H](O)[C@]7(C)[C@@H](C8=CC(=O)OC8)CC[C@]7(O)C6CC[C@@H]5C4)O[C@@H]3C)O[C@@H]2C)C[C@H](O)[C@@H]1O (stereo not given in full) | -100% (active) |
| O=C(CNc1ccc2c(c1)C(=O)c1ccccc1C2=O)Nc1ccc2c(c1)C(=O)c1ccccc1C2=O | -90.3% (active) |
| Cc1sc2nc(N3CCCCC3)[nH]c(=O)c2c1C | 89.1% (inactive) |
| NC(=NCCCCCCN=C(N)/N=C(\N)Nc1ccc(Cl)cc1)/N=C(\N)Nc1ccc(Cl)cc1 | 33.7% (inactive) |
| COc1cc(NC(=O)NCc2ccco2)ccc1-c1ccc(NC(=O)NCc2ccco2)cc1OC | 51% (inactive) |
| CSc1nc(Nc2ccc(S(=O)(=O)Nc3ccon3)cc2)c(C#N)c(-c2ccc(Cl)cc2)n1 | 112% (inactive) |
| COP(=O)(OC)C(c1ccc(O)cc1)(c1ccc(O)cc1)c1ccc(O)cc1 | 100% (inactive) |
| C=C1CCC2C(C)(COC(=O)CC)C(OC(=O)CC)CCC2(C)C1C/C=C1/C(=O)OCC1OC(=O)CC (stereo not given) | 0.936% (active) |
| Cc1cnc2nc(-c3ccc(N(C)C)cc3)cn2c1 | 102% (inactive) |
| Cc1ccc2nc3c(n2c1)C(=O)C(=O)c1ccccc1-3 | -90.3% (active) |
| CC(C)=CCCC(C)c1ccc(C)c2c1OCN(CC1CCNCC1)C2 (stereo not given) | 24.6% (inactive) |
| CCOc1cc(/C=C/C(=O)C(C(=O)/C=C/c2ccc(OC(=O)CNc3nc4ccccc4[nH]3)c(OCC)c2)C(=O)CNc2nc3ccccc3[nH]2)ccc1OC(=O)CNc1nc2ccccc2[nH]1 | 21.1% (inactive) |
| COc1ccc(C(=O)/C=C/c2cccc(Nc3ccnc4cc(Cl)ccc34)c2)cc1 | 37.8% (inactive) |
